Assay outcomes (PubChem)
The list is not random: actives were taken first. Their share in the collection is about 1.7%.
PABP polyA inh = blocks human PABP binding to poly(A) RNA; P11940; fluorescence polarization; calls only at 35 µM; 1% of 290,000 active; AID 2014;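 also: calls also rest on retests at 20 µM and on dose response follow-up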
EBV gp42 block = blocks Epstein-Barr virus glycoprotein 42 binding | inhibition, % (tested at 21.74 µM) | 0.42% of 220,000 active | Fluorescence polarization binding assay, mP read-out | Q1HVG2 | AID 1085; in the data active = inhibition above about 50%
Target sequence (Q1HVG2 whole entry, looked up): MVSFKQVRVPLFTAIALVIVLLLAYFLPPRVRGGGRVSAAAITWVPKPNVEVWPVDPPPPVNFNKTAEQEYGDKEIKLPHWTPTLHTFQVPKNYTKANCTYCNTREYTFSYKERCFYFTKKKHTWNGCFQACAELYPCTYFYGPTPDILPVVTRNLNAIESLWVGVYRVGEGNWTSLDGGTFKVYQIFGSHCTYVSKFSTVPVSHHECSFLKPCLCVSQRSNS
eIF4H inh = inhibitors of RNA binding by human eIF4H | Q15056 | eIF4H fluorescence polarization binding assay | inhibition, % at 35 µM | 0.94% of 290,000 active;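 also: calls also rest on retests at 20 µM and on dose response follow-up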
eIF4E-4G inh = blocks eIF4E binding to eIF4G. TR-FRET eIF4E-eIF4GI(517-606) binding, 2 h. inhibition, % at 21.7 µM. 0.37% of 220,000 active. AID 782;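 active = inhibition above about 30%, limit read from the data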;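 also: 0% = full FRET control wells and 100% = background wells lacking eIF4GI fragment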
MLLE-PAM2 inh = blocks PAM2 peptide binding to the PABP1 MLLE domain; P11940; GST-MLLE / FITC-PAM2 fluorescence polarization; inhibition, % at 20 µM; 0.36% of 360,000 active; AID 588489; in the data active = inhibition above about 35%, passing the limit was not always enough;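 also: plate controls were DMSO wells with GST-MLLE for no effect and wells lacking GST-MLLE protein for full effect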
* = called active by the depositor; [ ] = another dose, or the depositor's remark. Unless noted, no rule for the calls is given here.

Results for CSc1nc2sc3c(c2c(=O)[nH]1)CCCC3 ?
PABP polyA inh: inactive; EBV gp42 block: -20; eIF4H inh: -8; eIF4E-4G inh: -19; MLLE-PAM2 inh: -1

Results for Cc1ccc(CC(=O)NNC(=O)c2ccncc2)cc1C ?
MLLE-PAM2 inh: 57*

How did CS(=O)(=O)c1cccc(C(=O)Nc2nnc(C3=COCCO3)o2)c1 do in these assays?
MLLE-PAM2 inh: 41*

Results for CCN(CC)c1ccc(S(=O)(=O)N2CCOCC2)cc1NC(=O)COC(=O)/C=C/c1ccco1 ?
MLLE-PAM2 inh: -3

Results for CC(C)C(=O)N1CCN(c2ccccc2NC(=O)c2cc([N+](=O)[O-])ccc2N2CCOCC2)CC1 ?
PABP polyA inh: inactive; EBV gp42 block: -4; eIF4H inh: -2; eIF4E-4G inh: 5; MLLE-PAM2 inh: -10

How did O=C(COC(=O)c1c(F)cccc1F)Nc1ccc2[nH]c(=O)[nH]c2c1 do in these assays?
PABP polyA inh: inactive; EBV gp42 block: 13; eIF4H inh: 57*; eIF4E-4G inh: 7; MLLE-PAM2 inh: -14

What do the screens show for `Cc1ccc(CN2CCN(Cc3cc(=O)c4ccccc4[nH]3)CC2CCO)o1` (configuration not stated)?
PABP polyA inh: inactive; EBV gp42 block: -12; eIF4H inh: 58*; eIF4E-4G inh: 5; MLLE-PAM2 inh: 11

Results for O=C1NC(c2ccc3c(c2)OCO3)Oc2ccccc21 (configuration not stated) ?
PABP polyA inh: inactive; EBV gp42 block: -2; eIF4H inh: 1; eIF4E-4G inh: 37*[fluorescence artefact?]; MLLE-PAM2 inh: 6

What do the screens show for `COc1ccc(CC(=O)N2CCc3cc(OC)c(OC)cc3C2O)cc1OC` (configuration not stated)?
PABP polyA inh: inactive; EBV gp42 block: -8; eIF4H inh: -4; eIF4E-4G inh: -15; MLLE-PAM2 inh: -3

Results for CCOC(=O)CNC(=O)CSc1nnc(CCc2nc3ccccc3[nH]2)n1C ?
PABP polyA inh: inactive; eIF4H inh: -5; MLLE-PAM2 inh: 0

What do the screens show for `CNC(=O)COC(=O)c1cc(-c2ccco2)nc2ccccc12`?
PABP polyA inh: active; EBV gp42 block: 31; eIF4H inh: 74*; eIF4E-4G inh: 38*; MLLE-PAM2 inh: -5

How did COc1ccc(CCNC(=O)CSc2nnc(-c3ccco3)c(-c3ccco3)n2)cc1OC do in these assays?
PABP polyA inh: active; eIF4H inh: 84*

What do the screens show for `O=C(O)c1cc(-c2ccc(/C=C3\NC(=O)N(c4ccccc4)C3=O)o2)ccc1Cl`?
PABP polyA inh: inactive; EBV gp42 block: -2; eIF4H inh: 41; eIF4E-4G inh: 1; MLLE-PAM2 inh: -3

What do the screens show for `Cc1c(NC(=S)Nc2cccc(Cl)c2)c(=O)n(-c2ccccc2)n1C`?
PABP polyA inh: inactive; EBV gp42 block: 5; eIF4H inh: active; eIF4E-4G inh: -2; MLLE-PAM2 inh: 16

What do the screens show for `O=C(COC(=O)Cc1c(Cl)cccc1Cl)NCc1ccccc1`?
MLLE-PAM2 inh: 3

Results for c1ccc(NC2=NCCCCS2)cc1 ?
PABP polyA inh: inactive; EBV gp42 block: -10; eIF4H inh: 108*; eIF4E-4G inh: -4; MLLE-PAM2 inh: -6

How did Cc1cc(=O)oc(C)c1C(=O)Nc1ccc2nsnc2c1 do in these assays?
PABP polyA inh: inactive; eIF4H inh: 6; MLLE-PAM2 inh: -3

Results for Cc1c(-n2c(-c3ccccc3)nc3ccccc3c2=O)c(=O)n(-c2ccccc2)n1C ?
PABP polyA inh: inactive; EBV gp42 block: 1; eIF4H inh: 9; eIF4E-4G inh: 0; MLLE-PAM2 inh: 6

How did CCc1cc(=O)oc2cc(C)cc(OCC(=O)NCc3cccnc3)c12 do in these assays?
PABP polyA inh: inactive; eIF4H inh: 79*; MLLE-PAM2 inh: 9

Results for Cc1noc(C)c1COC(=O)c1ccc(S(=O)(=O)N2CCCCC2)cc1 ?
PABP polyA inh: inactive; EBV gp42 block: 6; eIF4H inh: 0; eIF4E-4G inh: 1; MLLE-PAM2 inh: 1

How did C/C(=N\NC(=O)CSc1nnc(C)s1)c1ccc(Cl)cc1 do in these assays?
PABP polyA inh: inactive; EBV gp42 block: 2; eIF4H inh: -7; eIF4E-4G inh: 3; MLLE-PAM2 inh: 27

How did COc1ccc(OCC(=O)N2CC3(C)CC2CC(C)(C)C3)cc1 (configuration not stated) do in these assays?
PABP polyA inh: inactive; EBV gp42 block: -6; eIF4H inh: -7; eIF4E-4G inh: 36*; MLLE-PAM2 inh: 2

How did COc1ccc(CN2C(=O)Cc3c2nc(N)c2c(N)nc(N4CCCCC4)c(C#N)c32)cc1 do in these assays?
PABP polyA inh: inactive; EBV gp42 block: 21; eIF4H inh: inconclusive; eIF4E-4G inh: -1

How did CNCc1ccccc1Sc1cc(O)ccc1O do in these assays?
PABP polyA inh: inactive; EBV gp42 block: -7; eIF4H inh: 48; eIF4E-4G inh: 48*[fluorescence artefact?]; MLLE-PAM2 inh: 45*

Results for CCOc1ccc2[nH]c(=O)c(C(c3nnnn3Cc3ccco3)N3CCN(C)CC3)cc2c1 (configuration not stated) ?
PABP polyA inh: inactive; EBV gp42 block: 2; eIF4H inh: 39; eIF4E-4G inh: -2; MLLE-PAM2 inh: -14

What do the screens show for `Cc1ccc(/C=c2\sc3nc(-c4ccco4)nn3c2=O)o1`?
PABP polyA inh: active; EBV gp42 block: 11; eIF4H inh: 90*; eIF4E-4G inh: 11; MLLE-PAM2 inh: 8

How did O=C(Cc1ccc(S(=O)(=O)N2CCOCC2)s1)Nc1nc2c(s1)CCCC2 do in these assays?
PABP polyA inh: active; EBV gp42 block: -11; eIF4H inh: 60*; eIF4E-4G inh: 1; MLLE-PAM2 inh: 9

What do the screens show for `COc1cccc(C(=O)COc2ccc(NC(=O)c3ccccc3)cc2)c1`?
PABP polyA inh: inactive; eIF4H inh: -5; MLLE-PAM2 inh: -1

What do the screens show for `Cc1ccc(NC(=O)c2ccccc2OCC(=O)Nc2cccc(Cl)c2C)nc1`?
PABP polyA inh: inactive; EBV gp42 block: -14; eIF4H inh: 2; eIF4E-4G inh: 13

What do the screens show for `CCN(CC)CCCNc1cc(C(F)(F)F)c(C#N)c2nc3ccccc3n12`?
PABP polyA inh: active; eIF4H inh: 76; MLLE-PAM2 inh: 24

What do the screens show for `C[C@H](CO)N1C[C@H](C)[C@H](CN(C)C(=O)Nc2ccc(C(F)(F)F)cc2)OCc2cnnn2CCCC1=O`?
MLLE-PAM2 inh: 4

Results for CCC(C)Nc1nnnc2c1sc1nc3c(cc12)COC(C)(C)C3 (configuration not stated) ?
PABP polyA inh: inactive; EBV gp42 block: -17; eIF4H inh: 85*; eIF4E-4G inh: 1; MLLE-PAM2 inh: -5

Results for CCn1c2ccccc2c2cc(NC(=O)c3ccc(=O)oc3)ccc21 ?
PABP polyA inh: inconclusive; EBV gp42 block: 127*; eIF4H inh: inconclusive; eIF4E-4G inh: -3; MLLE-PAM2 inh: -34

How did CCn1c(SCC(=O)O)nnc1-c1ccccc1OC do in these assays?
PABP polyA inh: inactive; EBV gp42 block: 3; eIF4H inh: -8; eIF4E-4G inh: -1; MLLE-PAM2 inh: 2

Results for CSc1ccc(CN2C(=O)NC3(CCCCCCC3)C2=O)cc1 ?
PABP polyA inh: inactive; EBV gp42 block: -4; eIF4H inh: -8; eIF4E-4G inh: 2; MLLE-PAM2 inh: 5
